# Pf Dd2 inh = P. falciparum Dd2 growth inhibitors, primary screen, SYBR Green fluorescence, single dose replicates. 72 h; active compounds read low. activity change, % at 10 µM. 2.3% of 94,000 active. AID 1159554, 2015; in the data active means activity change below about -80%
# C diff growth = C. difficile growth inhibitors, primary screen, HTS; 0.25% of 86,000 active; growth activity, negative = inhibition, % at 16 µg/mL (by protocol); Clostridium difficile clinical isolate growth, OD600, 24 h; active compounds read low;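 active means mean growth activity at or below -80% and every replicate also at or below -80%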;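 further: 0% = DMSO wells and -100% = levofloxacin 16 µg/mL wells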
# T cruzi growth = T. cruzi intracellular proliferation inhibitors, primary screen, cell-based, beta-gal Tulahuen parasites, NIH3T3 host, luminescence; T. cruzi beta-gal in NIH3T3, GalScreen luminescence, 90 h; 5.9% of 77,000 active; inhibition, % at 8.34 µM;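 active means mean inhibition above about 93%, with at least 55% of replicates each passing it, limit read from the data, passing the limit was not always enough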
# * hit, by the source's call; ? = inconclusive; nt = no result given. A selection: hits, their analogues and other compounds. The true share with any hit is near 6.7%.
SMILES,Pf Dd2 inh,C diff growth,T cruzi growth
COc1ccc2c3c(n(C)c2c1)[C@H](CO)N(Cc1ccccc1OC)CC31CN(CC2CCOCC2)C1,-89*,7,nt
C/C=C/c1ccc2c(c1)O[C@H](CN(C)C(=O)NCCC)[C@@H](C)CN([C@@H](C)CO)S2(=O)=O,-20,-2,nt
C[C@@H]1CN([C@H](C)CO)C(=O)c2c(c3ccccc3n2C)-c2ccccc2CO[C@H]1CN(C)C(=O)Nc1ccccc1C(F)(F)F,-45,19,nt
C[C@H]1CCCCO[C@@H](CN(C)Cc2ccc(C(=O)O)cc2)[C@@H](C)CN([C@@H](C)CO)C(=O)c2cc(NS(=O)(=O)c3ccc(Cl)cc3)ccc2O1,-45,-5,13
C/C=C/c1ccc2c(c1)[C@H]1[C@H](CCN1S(=O)(=O)c1ccccc1)[C@H](CO)N2,-6,5,81
O=C(c1ccc(F)cc1)N1CCCCN2[C@H](C1)[C@H](c1ccc(-c3ccccc3)cc1)[C@@H]2CO,-10,30,93
COc1ccc(S(=O)(=O)N(C)C[C@H]2OCc3ccccc3-c3c(n(C)c4ccccc34)C(=O)N([C@@H](C)CO)C[C@@H]2C)cc1,-86*,nt,60
Cc1ccc(-c2ccc3c(c2)O[C@@H](CN(C)Cc2ccccn2)[C@H](C)CN([C@H](C)CO)S3(=O)=O)cc1,-52,2,93
C[C@H](CO)N1C[C@H](C)[C@@H](CN(C)CC2CCCCC2)Oc2ccc(NS(=O)(=O)c3ccc(Cl)cc3)cc2CC1=O,-53,10,94
C[C@@H]1CN([C@@H](C)CO)C(=O)Cc2cc(NC(=O)C3CCCCC3)ccc2O[C@H]1CN(C)C(=O)Nc1ccc(C(F)(F)F)cc1,-38,-3,49
CN(C)c1ccc2c(c1)[C@@H]1C[C@H](CC(=O)N3CCc4ccccc4C3)O[C@@H](CO)[C@@H]1O2,?,-6,101*
Cc1cc(C(=O)Nc2ccc3c(c2)C(=O)N(C)[C@@H]2CC[C@H](CC(=O)NCc4ccc(-c5ccccc5)cc4)O[C@H]2CO3)no1,nt,-19,85
COc1cccc(-c2ccc3c(c2)[C@H]2[C@H](CCN2S(=O)(=O)c2ccc(F)cc2)[C@@H](CO)N3C)c1,-4,3,88
COc1ccccc1NC(=O)N[C@@H]1CC[C@@H](CCn2cc(-c3cccnc3)nn2)O[C@H]1CO,-6,nt,2
COCC(=O)N1CCC2(CC1)CN(Cc1cccc(OC)c1)[C@H](CO)c1[nH]c3cc(OC)ccc3c12,?,2,nt
COc1ccc2c3c(n(C)c2c1)[C@H](CO)N(C(=O)Nc1ccc(F)cc1)CC31CCN(C(=O)c2ccc3c(c2)OCO3)CC1,-88*,-13,nt
O=C(Nc1ccc(C(F)(F)F)cc1)N1C[C@@H]2N[C@H](C1)C2c1ccc(-c2ccccc2)cc1 (stereo partly specified),3,-98*,nt
COc1cccc(CNC(=O)[C@H]2[C@H](CO)[C@H]3Cn4c(cccc4=O)[C@@H]2N3C(=O)C2CCCC2)c1,-81*,-1,nt
CO[C@H]1CN(C)C(=O)c2ccc(NC(=O)c3ccc(-c4ccccc4)cc3)cc2OC[C@H](C)NC[C@@H]1C,-44,-9,nt
C[C@@H]1CCCCO[C@H](CN(C)C(=O)CCCN(C)C)[C@H](C)CN([C@@H](C)CO)C(=O)c2cc(NC(=O)Nc3ccc(C(F)(F)F)cc3)ccc2O1,-88*,nt,62
COCC(=O)N1CCC2(CC1)CN(Cc1cc(F)ccc1F)[C@@H](CO)c1[nH]c3cc(OC)ccc3c12,-53,nt,nt
COc1ccccc1CN1C[C@H](C)[C@H](OC)CN(C)C(=O)c2cc(NC(C)=O)ccc2OC[C@@H]1C,13,nt,-24
N#C[C@@H]1[C@@H](c2ccc(-c3ccccc3F)cc2)[C@H](CO)N1C(=O)C1CC1,-4,7,63
C[C@H](CO)N1C[C@H](C)[C@@H](CN(C)Cc2ccccc2)OCCCC[C@H](C)Oc2ccc(NC(=O)Nc3ccc(C(F)(F)F)cc3)cc2C1=O,-39,20,82
COCC#Cc1ccc2c(c1)O[C@H](CN(C)C(=O)Nc1ccccc1F)[C@H](C)CN([C@H](C)CO)S2(=O)=O,-23,5,37
CNC[C@H]1Oc2ccc(N)cc2C(=O)N([C@H](C)CO)C[C@@H]1C,4,1,48
